# PubChem BioAssay AID1159580 (chemical genetic matrix, 2015)
# The campaign covered roughly 5,500 compounds. About 2,000 (36%) were called active. About 18% were inconclusive and are not listed. The list shows a part of the results. A number with no mark means an inactive call. No stated cut-off is given here; in the data, active means normalized growth mostly below about 0.91 (no sharp cut-off); inconclusive means no clear call, values can overlap the other calls; inactive means mostly above about 0.92.
# Assay: chemical genetic growth profiling, strain panel (AID 1159580);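 further: tested at 20 µM; growth read once vehicle control cultures reached saturation at 30 °C; 1 = growth at the plate median or of vehicle wells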
# Conditions: growth OD
structure (smiles),measurement,setting,value
OC[C@H]1O[C@@](CO)(O[C@@H]2O[C@H](CO)[C@@H](O)[C@H](O)[C@H]2O)[C@@H](O[C@@H]2O[C@H](CO)[C@@H](O)[C@H](O)[C@H]2O)[C@@H]1O,normalized growth,"S. cerevisiae deletion strains, locus YJR043C, strain POL32, stronger effect = lower value",1.04
same,normalized growth,"S. cerevisiae deletion strains, locus YJR066W, strain TOR1, stronger effect = lower value",0.956
same,normalized growth,"S. cerevisiae deletion strains, locus YKL009W, strain mrt4, stronger effect = lower value",1.03
same,normalized growth,"S. cerevisiae deletion strains, locus YKL068W, stronger effect = lower value",0.997
same,normalized growth,"S. cerevisiae deletion strains, locus YKL085W, strain MDH1 (second series), stronger effect = lower value",1.01
same,normalized growth,"S. cerevisiae deletion strains, locus YKL085W, strain MDH1, stronger effect = lower value",1.01
same,normalized growth,"S. cerevisiae deletion strains, locus YKL160W, strain elf1, stronger effect = lower value",1.02
same,normalized growth,"S. cerevisiae deletion strains, locus YKR001C, strain vps1, stronger effect = lower value",1.11 [resistant] (active)
same,normalized growth,"S. cerevisiae deletion strains, locus YKR026C, strain gcn3, stronger effect = lower value",0.994
same,normalized growth,"S. cerevisiae deletion strains, locus YKR091W, strain srl3, stronger effect = lower value",1.01
same,normalized growth,"S. cerevisiae deletion strains, locus YLL001W, strain dnm1, stronger effect = lower value",0.996
same,normalized growth,"S. cerevisiae deletion strains, locus YLL026W, stronger effect = lower value",1.02
same,normalized growth,"S. cerevisiae deletion strains, locus YLL041C, strain sdh2, stronger effect = lower value",1.01
same,normalized growth,"S. cerevisiae deletion strains, locus YLR027C, strain aat2, stronger effect = lower value",1.01
same,normalized growth,"S. cerevisiae deletion strains, locus YLR039C, strain RIC1, stronger effect = lower value",1.18
same,normalized growth,"S. cerevisiae deletion strains, locus YLR058C, strain SHM2, stronger effect = lower value",1.03
same,normalized growth,"S. cerevisiae deletion strains, locus YLR102C, strain apc9, stronger effect = lower value",1.02
same,normalized growth,"S. cerevisiae deletion strains, locus YLR113W, strain HOG1, stronger effect = lower value",0.986
same,normalized growth,"S. cerevisiae deletion strains, locus YLR221C, strain rsa3, stronger effect = lower value",1.01
same,normalized growth,"S. cerevisiae deletion strains, locus YLR258W, strain gsy2, stronger effect = lower value",1.02
same,normalized growth,"S. cerevisiae deletion strains, locus YLR262C, strain YPT6 (second series), stronger effect = lower value",1
same,normalized growth,"S. cerevisiae deletion strains, locus YLR262C, strain YPT6, stronger effect = lower value",1.16
same,normalized growth,"S. cerevisiae deletion strains, locus YLR268W, strain sec22, stronger effect = lower value",1.05
same,normalized growth,"S. cerevisiae deletion strains, locus YLR320W, strain mms22, stronger effect = lower value",1.03
same,normalized growth,"S. cerevisiae deletion strains, locus YLR330W, strain CHS5, stronger effect = lower value",1.02
same,normalized growth,"S. cerevisiae deletion strains, locus YLR342W, strain FKS1 (second series), stronger effect = lower value",1.08
same,normalized growth,"S. cerevisiae deletion strains, locus YLR342W, strain FKS1, stronger effect = lower value",1.02
same,normalized growth,"S. cerevisiae deletion strains, locus YLR357W, strain rsc2, stronger effect = lower value",0.991
same,normalized growth,"S. cerevisiae deletion strains, locus YLR370C, strain arc18, stronger effect = lower value",1.03
same,normalized growth,"S. cerevisiae deletion strains, locus YLR371W, strain rom2, stronger effect = lower value",0.999
same,normalized growth,"S. cerevisiae deletion strains, locus YLR384C, strain iki3, stronger effect = lower value",1.01
same,normalized growth,"S. cerevisiae deletion strains, locus YLR418C, strain cdc73, stronger effect = lower value",1.09
same,normalized growth,"S. cerevisiae deletion strains, locus YML016C, strain PPZ1, stronger effect = lower value",1.01
same,normalized growth,"S. cerevisiae deletion strains, locus YML032C, strain rad52, stronger effect = lower value",1.03
same,normalized growth,"S. cerevisiae deletion strains, locus YML120C, strain ndi1, stronger effect = lower value",1.03
same,normalized growth,"S. cerevisiae deletion strains, locus YML124C, strain tub3, stronger effect = lower value",1.01
same,normalized growth,"S. cerevisiae deletion strains, locus YMR058W, strain fet3, stronger effect = lower value",1.02
same,normalized growth,"S. cerevisiae deletion strains, locus YMR078C, strain ctf18, stronger effect = lower value",1.02
same,normalized growth,"S. cerevisiae deletion strains, locus YMR125W, strain sto1, stronger effect = lower value",1.02
same,normalized growth,"S. cerevisiae deletion strains, locus YMR129W, stronger effect = lower value",1.03
same,normalized growth,"S. cerevisiae deletion strains, locus YMR205C, strain PFK2, stronger effect = lower value",1.04
same,normalized growth,"S. cerevisiae deletion strains, locus YMR223W, strain ubp8, stronger effect = lower value",1.03
same,normalized growth,"S. cerevisiae deletion strains, locus YMR231W, strain pep5, stronger effect = lower value",1.01
same,normalized growth,"S. cerevisiae deletion strains, locus YMR263W, strain SAP30, stronger effect = lower value",1.02
same,normalized growth,"S. cerevisiae deletion strains, locus YMR307W, strain GAS1, stronger effect = lower value",1.03
same,normalized growth,"S. cerevisiae deletion strains, locus YNL067W, strain RPL9B, stronger effect = lower value",1.03
same,normalized growth,"S. cerevisiae deletion strains, locus YNL071W, strain lat1, stronger effect = lower value",1.01
same,normalized growth,"S. cerevisiae deletion strains, locus YNL128W, strain TEP1, stronger effect = lower value",1.03
same,normalized growth,"S. cerevisiae deletion strains, locus YNL183C, strain NPR1, stronger effect = lower value",0.946
same,normalized growth,"S. cerevisiae deletion strains, locus YNL209W, strain ssb2, stronger effect = lower value",1.02
same,normalized growth,"S. cerevisiae deletion strains, locus YNL233W, strain BNI4, stronger effect = lower value",1.06
same,normalized growth,"S. cerevisiae deletion strains, locus YNL248C, strain rpa49, stronger effect = lower value",1.01
same,normalized growth,"S. cerevisiae deletion strains, locus YNL250W, strain rad50, stronger effect = lower value",1.03
same,normalized growth,"S. cerevisiae deletion strains, locus YNL271C, strain bni1, stronger effect = lower value",1.02
same,normalized growth,"S. cerevisiae deletion strains, locus YNL298W, strain CLA4, stronger effect = lower value",1.02
same,normalized growth,"S. cerevisiae deletion strains, locus YNL307C, strain MCK1, stronger effect = lower value",1.01
same,normalized growth,"S. cerevisiae deletion strains, locus YNL322C, strain KRE1 (second series), stronger effect = lower value",1.02
same,normalized growth,"S. cerevisiae deletion strains, locus YNR049C, strain mso1, stronger effect = lower value",1.02
same,normalized growth,"S. cerevisiae deletion strains, locus YNR052C, strain pop2, stronger effect = lower value",1.03
same,normalized growth,"S. cerevisiae deletion strains, locus YOL006C, strain TOP1, stronger effect = lower value",1.23
same,normalized growth,"S. cerevisiae deletion strains, locus YOL012C, strain htz1",1.32
same,normalized growth,"S. cerevisiae deletion strains, locus YOL147C, strain pex11, stronger effect = lower value",1
same,normalized growth,"S. cerevisiae deletion strains, locus YOR001W, strain rrp6, stronger effect = lower value",1
same,normalized growth,"S. cerevisiae deletion strains, locus YOR061W, strain CKA2, stronger effect = lower value",1.04
same,normalized growth,"S. cerevisiae deletion strains, locus YOR069W, strain VPS5, stronger effect = lower value",1.02
same,normalized growth,"S. cerevisiae deletion strains, locus YOR070C, strain gyp1, stronger effect = lower value",1.01
same,normalized growth,"S. cerevisiae deletion strains, locus YOR080W, strain dia2, stronger effect = lower value",1.02
same,normalized growth,"S. cerevisiae deletion strains, locus YOR083W, strain WHI5, stronger effect = lower value",1.01
same,normalized growth,"S. cerevisiae deletion strains, locus YOR106W, strain vam3, stronger effect = lower value",1
same,normalized growth,"S. cerevisiae deletion strains, locus YOR136W, strain idh2, stronger effect = lower value",1.02
same,normalized growth,"S. cerevisiae deletion strains, locus YOR144C, strain elg1, stronger effect = lower value",1.02
same,normalized growth,"S. cerevisiae deletion strains, locus YOR184W, strain ser1, stronger effect = lower value",1.06
same,normalized growth,"S. cerevisiae deletion strains, locus YOR231W, strain MKK1, stronger effect = lower value",1
same,normalized growth,"S. cerevisiae deletion strains, locus YOR265W, strain rbl2, stronger effect = lower value",1.01
same,normalized growth,"S. cerevisiae deletion strains, locus YOR270C, strain vph1, stronger effect = lower value",1.05
same,normalized growth,"S. cerevisiae deletion strains, locus YOR290C, strain snf2, stronger effect = lower value",0.981
same,normalized growth,"S. cerevisiae deletion strains, locus YOR316C, strain cot1, stronger effect = lower value",1.02
same,normalized growth,"S. cerevisiae deletion strains, locus YPL051W, strain arl3, stronger effect = lower value",1.01
same,normalized growth,"S. cerevisiae deletion strains, locus YPL055C, strain LGE1, stronger effect = lower value",1.08
same,normalized growth,"S. cerevisiae deletion strains, locus YPL078C, strain atp4, stronger effect = lower value",1
same,normalized growth,"S. cerevisiae deletion strains, locus YPL106C, strain sse1, stronger effect = lower value",1.02
same,normalized growth,"S. cerevisiae deletion strains, locus YPL240C, strain hsp82, stronger effect = lower value",1.03
same,normalized growth,"S. cerevisiae deletion strains, locus YPL256C, strain CLN2, stronger effect = lower value",1
same,normalized growth,"S. cerevisiae deletion strains, locus YPR119W, strain clb2, stronger effect = lower value",1.03
same,normalized growth,"S. cerevisiae deletion strains, locus YPR141C, strain kar3, stronger effect = lower value",1.02
same,normalized growth,"S. cerevisiae deletion strains, locus YPR163C, strain tif3, stronger effect = lower value",1.04
same,normalized growth,"S. cerevisiae deletion strains, locus YPR167C, strain met16, stronger effect = lower value",1.02
same,normalized growth,"S. cerevisiae deletion strains, strain wtn01, stronger effect = lower value",1.04
same,normalized growth,"S. cerevisiae strains, strain wild type, stronger effect = lower value",1.04
